Measurements taken from PubChem BioAssay AID488890 (Southern Research Specialized Biocontainment Screening …, 2010).
Out of some 320,000 compounds screened, about 1,300 (0.41%) were called active. Roughly 3% stayed inconclusive and do not appear here. No rule for the calls is given here. Not all results are given here. Measured potencies and affinities stand elsewhere.

Test: growth inhibition of non-replicating M. tuberculosis (AID 488890);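 also: plate controls were DMSO cells for no effect and high antibiotic wells for full effect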
Details: Mycobacterium tuberculosis non-replicating, at 25 µM, stronger effect = higher value

SMILES	inhibition [%]
O=C(NNC1OC(CO)C(O)C(O)C1O)c1cccnc1 (stereo not drawn)	-18.5
CCOC(=O)c1c(-n2cnnn2)sc2c1CCCC2	0.53
CCCS(=O)(=O)c1nc(S(=O)(=O)c2ccc(Cl)cc2)c(N2CCC(O)CC2)s1	9.91
CCc1cccc2c(C#N)cn(CC(=O)N3CCOCC3)c12	-9.31
CCOC(=O)Cn1c(-c2ccccc2)cc(SC)c(C#N)c1=O	37.8
COC(=O)Cn1cc(C#N)c2ccccc21	51.2
CC(C)OC(=O)Cn1cc(C#N)c2ccccc21	17
CCn1c(-c2ccccc2)ccc(C#N)c1=O	-0.3
CCc1cccc2c(C#N)cn(CC(=O)NCCOC)c12	2.34
Cc1cc(Cl)ccc1OCC(=O)Nc1cccnc1	41
C[C@]12C(=O)N(c3ccccc3)C(=O)N1[C@H]1c3ccccc3OC[C@@H]1[C@H]2c1ccccc1	79
Cn1c2ccccc2c2cc(/C=N/NC(=O)c3cc(O)cc(O)c3)ccc21	-7.45
O=C(O)c1cccc(NS(=O)(=O)/C=C/c2ccccc2)c1	-0.77
O=C(O)c1ccc(NS(=O)(=O)/C=C/c2ccccc2)cc1	-4.07
CC(=O)Nc1ccc(NC(=S)NC(=O)C2CCCC2)cc1	30.2
O=C(Nc1ccc(F)cc1)C1CCCCC1	42.2
OCC1(CCOc2ccccc2)CCN(Cc2ccc3c(c2)OCCO3)CC1	14.7
COC(=O)C(NC(C)=O)(Nc1nc2ccc(S(C)(=O)=O)cc2s1)C(F)(F)F (stereo not drawn)	-2.55
COc1ccc(C(CCNCc2ccc(OC)c(OC)c2)c2ccc(F)cc2)cc1 (stereo not drawn)	76.8
COc1ccccc1C(CCNCc1ccccc1)c1ccc(OC(C)C)cc1 (stereo not drawn)	68.5
O=C(O)c1cc2c(N3CCC(Cc4ccccc4)CC3)ncnc2s1	11.8
c1ccc2c(Cn3ccnc3)cccc2c1	-22.3
CC(C)C[C@H]1CN=C(Nc2ccccc2)N1CCC1CCCC1	65.2
CC(C)C[C@H]1CN=C(Nc2ccccc2)N1CCC1CCCCC1	25.8
NC1=NC[C@@H](Cc2ccc(O)cc2)N1CCc1cccc2ccccc12	64.2

SMILES	inhibition [%]
NC1=NC[C@H](Cc2ccc(O)cc2)N1CCc1cccc(F)c1	1.77
NC1=NC[C@H](Cc2ccccc2)N1CC1CCCCC1	17
CN(C)C1=NC[C@H](Cc2ccccc2)N1CCCC1CCCC1	77
CCC(=O)N1CCc2cc(S(=O)(=O)N3CCN(c4cc(C)ccc4C)CC3)ccc21	-5.69
COc1ccc(-c2cn3nc(C)c(C)nc3n2)cc1OC	-17
Cc1nnc(Sc2c(-c3ccccc3)c3ccc(Cl)cc3[nH]c2=O)s1	31.4
CS(=O)(=O)c1cccc(C(=O)Nc2nnc(C3=COCCO3)o2)c1	22.2
COc1ccc(C(=O)Nc2nnc(C3=COCCO3)o2)cc1OC	-10.9
COc1cc(C(=O)Nc2nnc(C3=COCCO3)o2)cc(OC)c1OC	-6.31
O=C(Nc1nnc(C2=COCCO2)o1)c1ccc(S(=O)(=O)N2CCCC2)cc1	6.48
CN(C)c1ccc(C(=O)Nc2nnc(C3=COCCO3)o2)cc1	-3.42
CC(=O)Nc1nnc(C2=COCCO2)o1	3.17
O=C(O)CN1C(=O)c2cccc3c(Br)ccc1c23	2.53
CCOC(=O)Cn1nnnc1CN(CCc1ccccc1)Cc1cc2cc(CC)ccc2[nH]c1=O	-14.2
COc1ccc(Nc2nc3cc(C)ccc3cc2C#N)c(OC)c1	-16.1
Cc1cc(NC(=O)Cn2nnc3sc4c(c3c2=O)CCCC4)no1	9.47
CCCn1c(C(C)NC(=O)c2ccccc2)n[nH]c1=S (stereo not drawn)	13.1
COc1cccc(-c2ccc(NC(=O)C3CCCN(Cc4nccn4C)C3)cc2)c1 (stereo not drawn)	58
O=C(Nc1cc(Cl)ccc1-n1cncn1)c1cc(F)c(F)c(F)c1F	14
COc1cc(/C=C2\SC(=O)N(CC(=O)Nc3ccc(C)cc3)C2=O)cc(Cl)c1OCC(=O)O	12.1
O=C(NCCNC(=O)c1ccc(Br)o1)c1ccc(Br)o1	-3.49
O=C(CCNC(=O)c1ccc([N+](=O)[O-])cc1)NCc1cccs1	-8.88
O=C(NCC1CCN(C(=O)c2ccc([N+](=O)[O-])cc2)CC1)c1ccc([N+](=O)[O-])cc1	4.24
O=C(NCc1cccs1)c1ccccc1	64.8
O=C(NCC1CCCCC1)c1cccc([N+](=O)[O-])c1	69.2

SMILES	inhibition [%]
Cc1ccc(CC(=O)NCCCc2ccccc2)cc1	21.6
CCCCNC(=O)Cc1ccc(Br)cc1	74
O=C(NCCCCc1ccccc1)c1ccc(Br)o1	45.4
C=CCC[C@@H](Cc1ccc(F)cc1)C(=O)OC[C@@H](Cc1c[nH]c2ccccc12)NC(=O)[C@H](CC=C)CC(=O)N[C@H](CO)Cc1ccccc1	-0.91
CCCCOc1ccc(C(=O)OCC(=O)c2c(N)n(C)c(=O)n(C)c2=O)cc1	27.4
O=C(NCCCn1ccnc1)c1cccc(Br)c1	-17.6
COCC(=O)Nc1nc2n(n1)C(c1ccccc1Cl)CC(c1ccc(OC)cc1)N2 (stereo not drawn)	24.1
COC(=O)c1ccc(CS(=O)(=O)c2ccccc2C)o1	2.59
CCCn1c(N)c(C(=O)CSc2nc3ccccc3c(=O)n2Cc2ccccc2)c(=O)[nH]c1=O	21
COc1ccc(/C=N/NC(=O)c2ccn[nH]2)cc1Cn1cc([N+](=O)[O-])cn1	-4.11
O=C(Nc1ccc(Cl)cn1)c1cc2c(s1)-c1ccccc1OC2	27.1
O=C(CNC(=O)c1ccco1)NC1CCCCCC1	5.43
O=C(CNC(=O)c1ccc(Br)o1)NCc1ccc(F)cc1	23.3
O=C(NCc1ccncc1)c1ccc(Br)o1	12.8
O=C(NCCNC1CCCCC1)c1ccco1	-9.39
O=C(O)c1ccc(CNC(=O)c2ccc(Br)o2)cc1	21.4
O=C(NCc1ccccc1)c1ccc(Br)o1	77.6
C=CCn1c(O)c(C(CC)=Nc2cc(OC)ccc2OC)c(=O)[nH]c1=O	7.07
CCNC(=S)NNC(=O)c1ccccc1OC(F)F	-5.06
COc1ccc(CC(C(=O)Nc2ccc(OC)cc2)c2nn[nH]n2)cc1 (stereo not drawn)	8.92
Cc1cc(=O)oc2cc(NC(=S)NCc3cccnc3)ccc12	-4.07
CCCC(=O)c1cc2c(cc1NC(=O)c1ccccc1F)OCCO2	4.71
CC(=O)N1CCc2c(sc3c2c(=O)n(-c2ccccc2)c(=O)n3Cc2ccccc2Cl)C1	-8.11
